Experiment [1] can be described thus: binders of probe aFSTL3 on microarray, primary screen, stem cell growth factor project, biochemical, small-molecule microarray, fluorescence 635/667 (AID 1064).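 Also: measures binding of the biotinylated anti-FSTL3 antibody to printed compounds.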 The settings on record: higher = more signal.
Experiment [2] in a line: binders from COS7 lysate, DM2A8 probe, primary screen, torsin A project, cell lysate, small-molecule microarray, fluorescence 635/667 (AID 1065). The note with it: higher = more signal, COS7 lysate expressing mutant human TOR1A.
Experiment [3] is described as follows: binders of probe aFGF2 on microarray, primary screen, stem cell growth factor project, biochemical, small-molecule microarray, fluorescence 635/667 (AID 1067).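 Also: measures binding of biotinylated aFGF2 protein to printed compounds on slides; z-score merges feature fluorescence and signal-to-noise across triplicate slides.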 The note with it: higher = more signal.
A short description of experiment [4]: binders of probe aFGF10 on microarray, primary screen, stem cell growth factor project, biochemical, small-molecule microarray, fluorescence 635/667 (AID 1071).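 Also: score merges 667 nm spot intensity and signal to noise from triplicate slides.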 The settings on record: higher = more signal.
Experiment [5] has as its target Neurogenic locus notch homolog protein 2 (Homo sapiens) (UniProt Q04721). The experiment is described as follows: Notch2 binders on small-molecule microarrays, primary screen, biochemical, small-molecule microarray, 635 nm fluorescence, stem cell growth factors (AID 1073). The settings on record: Notch2 binding, higher = more signal.
Experiment [6] deals with Pro-neuregulin-1, membrane-bound isoform (Homo sapiens) (UniProt Q02297). The experiment is described as follows: NRG1 binders on small-molecule microarrays, primary screen, psychiatric disease protein project, biochemical, small-molecule microarray, fluorescence 635/667 (AID 1075).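 Also: score combines 667 nm spot fluorescence with signal to noise.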 The settings on record: NRG1 binding, 635 nm fluorescence, higher = more signal.
The test system of experiment [7] is Neuregulin-1 EGF-like domain. Nature of the experiment: binders of neuregulin-1 EGF-like domain, primary screen, biochemical, small-molecule microarray, 635 nm fluorescence (AID 1081).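 Also: binding of the protein to compounds printed on small-molecule microarray slides.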 The note with it: small-molecule microarray binding, higher = more signal.
Experiment [8] can be described thus: FRG1 promoter luciferase signal modulators, primary screen, FRG1 inhibition for FSHD, cell-based, C2C12 myotubes, firefly/Renilla luciferase, luminescence (AID 1084). The settings on record: higher = more signal, called active from +8 up or from −8 down.
Experiment [9] in a line: binders of probe aFST on microarray, primary screen, stem cell growth factor project, biochemical, small-molecule microarray, fluorescence 635/667 (AID 1086).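 Also: score merges 667 nm fluorescence with signal-to-noise of each printed compound spot.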 The settings on record: higher = more signal.
Experiment [10] is described as follows: binders of probe aHhip on microarray, primary screen, stem cell growth factor project, biochemical, small-molecule microarray, fluorescence 635/667 (AID 1087).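 Also: score merges spot fluorescence at 667nm with spot signal to noise ratio.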 The settings on record: higher = more signal.

In PubChem BioAssay one finds composite z-score and z-score data, which are given here for eleven compounds.

Activity calls are given as the source filed them.

Neurogenic locus notch homolog protein 2 (Homo sapiens), sequence (Q04721 whole entry, looked up, canonical isoform): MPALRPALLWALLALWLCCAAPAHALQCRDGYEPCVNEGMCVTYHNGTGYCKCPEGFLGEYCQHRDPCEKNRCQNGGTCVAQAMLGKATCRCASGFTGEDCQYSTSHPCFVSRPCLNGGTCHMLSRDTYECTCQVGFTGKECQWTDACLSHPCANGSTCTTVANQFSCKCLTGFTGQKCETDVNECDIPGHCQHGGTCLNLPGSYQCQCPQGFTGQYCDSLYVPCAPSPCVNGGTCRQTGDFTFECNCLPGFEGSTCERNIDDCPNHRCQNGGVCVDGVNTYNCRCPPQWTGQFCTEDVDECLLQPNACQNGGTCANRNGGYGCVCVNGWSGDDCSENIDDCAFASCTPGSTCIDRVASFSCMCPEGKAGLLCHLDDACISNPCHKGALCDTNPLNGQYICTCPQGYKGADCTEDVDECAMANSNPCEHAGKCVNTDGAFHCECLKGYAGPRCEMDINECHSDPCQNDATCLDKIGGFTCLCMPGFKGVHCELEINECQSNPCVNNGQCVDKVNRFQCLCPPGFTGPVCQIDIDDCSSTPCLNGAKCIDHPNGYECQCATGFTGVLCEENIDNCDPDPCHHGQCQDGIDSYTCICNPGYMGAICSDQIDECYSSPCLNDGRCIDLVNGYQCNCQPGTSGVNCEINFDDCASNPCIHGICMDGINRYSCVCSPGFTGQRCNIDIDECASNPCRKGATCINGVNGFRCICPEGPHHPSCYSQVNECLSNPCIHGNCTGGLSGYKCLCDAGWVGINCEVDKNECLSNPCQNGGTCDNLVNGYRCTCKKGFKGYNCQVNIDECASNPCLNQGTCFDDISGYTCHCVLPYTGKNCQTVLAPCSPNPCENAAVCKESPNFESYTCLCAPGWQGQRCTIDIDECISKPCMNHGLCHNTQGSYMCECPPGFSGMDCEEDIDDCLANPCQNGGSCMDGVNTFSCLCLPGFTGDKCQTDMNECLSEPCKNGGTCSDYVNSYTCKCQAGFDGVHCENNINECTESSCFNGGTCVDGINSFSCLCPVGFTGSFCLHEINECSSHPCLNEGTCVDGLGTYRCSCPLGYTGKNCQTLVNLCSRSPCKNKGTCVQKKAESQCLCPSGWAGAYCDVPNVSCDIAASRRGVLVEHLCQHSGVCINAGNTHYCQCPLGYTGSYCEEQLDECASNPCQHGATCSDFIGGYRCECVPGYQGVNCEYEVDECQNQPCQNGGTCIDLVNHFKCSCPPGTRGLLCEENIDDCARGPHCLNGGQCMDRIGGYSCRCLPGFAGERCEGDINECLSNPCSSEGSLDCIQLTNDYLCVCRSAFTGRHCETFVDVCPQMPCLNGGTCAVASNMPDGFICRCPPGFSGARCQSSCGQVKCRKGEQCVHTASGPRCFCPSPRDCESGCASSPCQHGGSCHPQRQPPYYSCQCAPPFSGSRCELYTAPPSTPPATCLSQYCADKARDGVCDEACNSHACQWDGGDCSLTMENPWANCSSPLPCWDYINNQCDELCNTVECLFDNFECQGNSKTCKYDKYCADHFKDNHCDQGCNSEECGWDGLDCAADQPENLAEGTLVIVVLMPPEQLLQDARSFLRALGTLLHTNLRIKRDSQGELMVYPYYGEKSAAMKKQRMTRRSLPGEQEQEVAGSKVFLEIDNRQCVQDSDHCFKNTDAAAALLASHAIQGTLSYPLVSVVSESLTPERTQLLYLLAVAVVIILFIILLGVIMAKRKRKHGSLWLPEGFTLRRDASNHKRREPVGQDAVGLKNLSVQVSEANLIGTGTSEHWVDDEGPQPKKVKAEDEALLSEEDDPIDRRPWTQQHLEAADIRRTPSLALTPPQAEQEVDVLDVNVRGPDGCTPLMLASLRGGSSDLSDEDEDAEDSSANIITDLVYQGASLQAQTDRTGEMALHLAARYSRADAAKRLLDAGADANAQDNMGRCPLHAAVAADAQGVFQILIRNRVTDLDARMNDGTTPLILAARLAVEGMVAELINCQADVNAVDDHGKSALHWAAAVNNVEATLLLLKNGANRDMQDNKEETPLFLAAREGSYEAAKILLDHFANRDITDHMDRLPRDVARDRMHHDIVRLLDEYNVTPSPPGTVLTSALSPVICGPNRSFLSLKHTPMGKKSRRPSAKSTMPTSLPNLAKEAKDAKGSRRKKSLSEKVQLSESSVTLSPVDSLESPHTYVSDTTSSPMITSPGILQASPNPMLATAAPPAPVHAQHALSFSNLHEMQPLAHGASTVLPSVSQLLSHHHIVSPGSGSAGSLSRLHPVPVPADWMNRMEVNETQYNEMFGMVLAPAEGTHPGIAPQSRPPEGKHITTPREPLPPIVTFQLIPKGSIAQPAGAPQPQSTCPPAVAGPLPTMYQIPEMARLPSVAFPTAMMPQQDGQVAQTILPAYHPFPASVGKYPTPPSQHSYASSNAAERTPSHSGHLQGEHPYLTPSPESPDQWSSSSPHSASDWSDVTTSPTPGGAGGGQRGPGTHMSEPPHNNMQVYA
Pro-neuregulin-1, membrane-bound isoform (Homo sapiens), sequence (Q02297 whole entry, looked up, the tested form may be a part, canonical isoform): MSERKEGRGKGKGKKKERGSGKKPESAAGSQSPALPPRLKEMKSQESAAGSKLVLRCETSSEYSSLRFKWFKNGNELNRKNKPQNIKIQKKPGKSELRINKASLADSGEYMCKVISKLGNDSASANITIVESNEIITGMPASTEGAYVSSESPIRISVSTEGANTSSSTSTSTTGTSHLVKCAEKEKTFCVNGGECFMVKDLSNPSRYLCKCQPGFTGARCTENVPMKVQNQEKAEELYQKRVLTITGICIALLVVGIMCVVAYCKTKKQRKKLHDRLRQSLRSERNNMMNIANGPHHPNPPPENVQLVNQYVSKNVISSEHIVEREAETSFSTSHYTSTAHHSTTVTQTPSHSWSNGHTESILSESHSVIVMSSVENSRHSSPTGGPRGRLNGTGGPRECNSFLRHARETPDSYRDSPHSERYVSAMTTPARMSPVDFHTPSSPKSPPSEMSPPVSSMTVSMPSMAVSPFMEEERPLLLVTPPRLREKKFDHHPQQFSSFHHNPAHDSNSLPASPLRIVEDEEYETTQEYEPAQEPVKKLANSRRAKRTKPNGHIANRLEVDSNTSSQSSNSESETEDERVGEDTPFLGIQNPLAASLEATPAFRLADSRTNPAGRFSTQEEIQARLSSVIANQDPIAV

For the compound `CCOC(=O)C[C@H]1[C@H](OC(=O)c2ccc(-c3ccccc3)cc2)[C@@H](NC(=O)C2CCCCC2)c2cc(OCCCO)ccc2N1C(=O)c1ccccc1`, the composite z-score in [1] is -0.539; in [2] it was 0.338; in [3] it was -0.0344; in experiment [4] it was 0.303; in [5], 0.425; in [6], 0.397. The composite z-score in experiment [7] worked out at 0.337; in [9], 0.345; in [10], 0.103. Also, the z-score in [8] was -0.298 (inactive).

Turning to `C[C@]12C(=O)N(CCCCCCO)[C@@H]3C(=O)N(c4ccc(Cl)cc4)CC=CC31O[C@@H]1/C=C\CCCOC(=O)C12` (stereo not given in full), the composite z-score in experiment [1] is 0.299; in experiment [2], -0.268; in [3] it was -0.121; in [4], -0.387; in [5] it was -1.02; in experiment [6] it was 0.0955. In addition, the composite z-score in experiment [7] is 1.2; in [9], -0.21; in experiment [10], -0.132. Further, in [8], the z-score is -0.621 (inactive).

As to `C[C@@H](OCc1ccccc1)C1NC(=O)[C@@]23C(=O)N[C@@H](Cc4ccccc4)C2[C@H](C)[C@@]2(C)O[C@H]2C3/C=C/C/C=C\CNC(=O)CNC1=O` (stereo not given in full), the composite z-score in [1] was -0.231; in experiment [2], 0.667; in [3] it was -0.132; in [4], 0.25; in experiment [5], -1.08; in [6], -0.366. The composite z-score was -0.002 in experiment [7], -0.294 in experiment [9] and -0.134 in [10]. Besides, the z-score in experiment [8] is -0.0275 (inactive).

As for `C=CC[C@@]12N=C(c3ccc(OCCCO)cc3)O[C@@H]1c1ccccc1N(CCS(=O)(=O)c1ccccc1)C2=O`, the composite z-score was -0.015 in [1]; -0.302 in experiment [2]; 0.188 in experiment [3]; 0.0692 in experiment [4]; 0.659 in experiment [5]; 1.22 in experiment [6]. Besides, the results for the composite z-score in experiment [7], in [9] and in experiment [10] were 1.32, 0.261 and -0.0391, respectively. Further, the z-score in [8] is 0.601 (inactive).

With `COc1ccc(C(O)C2C=CC3C(=O)N(C)C(=O)C3N2N2CCCCC2)cc1` (stereo not given), the composite z-score is -0.162 in experiment [1]; 1.42 in experiment [2]; 0.213 in experiment [3]; 1 in [4]; 1.65 in experiment [5]; 1.61 in [6]. Further, the composite z-score was 1.38 in experiment [7], 0.201 in experiment [9] and -0.283 in [10]. For the same compound, the z-score in [8] is 1.51 (inactive).

On to `C=C(/C(=C/C[C@@H](OC(=O)c1ccncc1)c1ccccc1OCCO)c1cc(C(=O)OC)ccc1OC)C(C)C`, for which the composite z-score in experiment [1] was -0.259; in experiment [2], 0.584; in experiment [3], -0.0352; in experiment [4], 0.533; in [5], 0.311; in experiment [6], 0.878. The composite z-score in experiment [7] is 1.1; in experiment [9], 0.586; in [10] it was 0.0854. Moreover, the z-score in experiment [8] is -1.31 (inactive).

For the compound `[N-]=[N+]=NCc1ccccc1C[C@@]1(C(N)=O)N=C(c2ccc(OCCCO)cc2)O[C@@H]1c1ccccc1CN=[N+]=[N-]`, the composite z-score in [1] is 0.517; in experiment [2], -0.186; in experiment [3] it was -0.0469; in experiment [4] it was 0.972; in experiment [5], 1.53; in experiment [6], 1.01. Also, the figures for the composite z-score in [7], in [9] and in experiment [10] were 1.19, 0.544 and -0.0645, respectively. Also, in [8], the z-score is 1.56 (inactive).

Take `CCOC(=O)C1=CC[C@@H](c2ccc([N+](=O)[O-])cc2)N(S(=O)(=O)c2ccc(C)cc2)[C@H]1c1ccccc1`: the composite z-score in [1] is -0.298; in [2], 0.491; in experiment [3], 0.052; in experiment [4], 0.628; in experiment [5] it was 1.55; in experiment [6], 0.525. For the same compound, the results for the composite z-score in experiment [7], in experiment [9] and in experiment [10] were 1.4, 0.858 and 0.0695, respectively. For the same compound, in experiment [8], the z-score is -2.02 (inactive).

As for `COc1ccc([Si](C)(C)[C@H]2[C@H](CCn3cc([C@H](O)c4ccccc4)nn3)O[C@@]3(C(=O)N(Cc4cccc(N5C(=O)c6cccc7cccc5c67)c4)c4ccccc43)[C@@H]2C)cc1`, the composite z-score in experiment [1] is 0.582; in experiment [2], -0.17; in [3] it was -0.158; in experiment [4], -1.11; in [5], -1.65; in [6], 0.84. In addition, the composite z-score is 0.251 in experiment [7], -0.295 in experiment [9] and -0.0994 in experiment [10]. Further, the z-score in experiment [8] is -0.704 (inactive).

As for `CC(C)(C)OC(=O)CC[C@@]1(C(=O)O)N=C(c2ccc(OCCCO)cc2)O[C@@H]1c1ccccc1CN=[N+]=[N-]`, the composite z-score in experiment [1] was found to be 0.761; in experiment [2], 0.348; in experiment [3], 0.0732; in experiment [4], 0.246; in [5], 0.717; in experiment [6], 1.03. The composite z-score in [7] is 1.19; in experiment [9], 0.971; in experiment [10] it was 0.259. In addition, the z-score in experiment [8] is 5.39 (inactive).

Take `C=CC[C@]1(C(=O)N(C)C)N=C(c2ccc(OCCCO)cc2)O[C@H]1c1ccccc1N=[N+]=[N-]`: the composite z-score is 0.396 in experiment [1]; -0.113 in experiment [2]; 0.161 in [3]; 0.567 in experiment [4]; 1.48 in [5]; 1.3 in experiment [6]. Besides, the composite z-score is 1.2 in [7], 1.87 in [9] and -0.199 in [10]. In experiment [8], the z-score is 1.52 (inactive).
